Assay results: ChEMBL document CHEMBL1961873, “Compounds: GSK PKIS; Assays: Nanosyn kinase panel” (2012)

Columns and labels:
[1] = target: T1, Inhibitor of nuclear factor kappa-B kinase subunit epsilon (Homo sapiens) (UniProt Q14164); conditions: at 1 µM;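 note: reported values are averaged percent inhibition figures against human IKKε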
T1 sequence (whole entry): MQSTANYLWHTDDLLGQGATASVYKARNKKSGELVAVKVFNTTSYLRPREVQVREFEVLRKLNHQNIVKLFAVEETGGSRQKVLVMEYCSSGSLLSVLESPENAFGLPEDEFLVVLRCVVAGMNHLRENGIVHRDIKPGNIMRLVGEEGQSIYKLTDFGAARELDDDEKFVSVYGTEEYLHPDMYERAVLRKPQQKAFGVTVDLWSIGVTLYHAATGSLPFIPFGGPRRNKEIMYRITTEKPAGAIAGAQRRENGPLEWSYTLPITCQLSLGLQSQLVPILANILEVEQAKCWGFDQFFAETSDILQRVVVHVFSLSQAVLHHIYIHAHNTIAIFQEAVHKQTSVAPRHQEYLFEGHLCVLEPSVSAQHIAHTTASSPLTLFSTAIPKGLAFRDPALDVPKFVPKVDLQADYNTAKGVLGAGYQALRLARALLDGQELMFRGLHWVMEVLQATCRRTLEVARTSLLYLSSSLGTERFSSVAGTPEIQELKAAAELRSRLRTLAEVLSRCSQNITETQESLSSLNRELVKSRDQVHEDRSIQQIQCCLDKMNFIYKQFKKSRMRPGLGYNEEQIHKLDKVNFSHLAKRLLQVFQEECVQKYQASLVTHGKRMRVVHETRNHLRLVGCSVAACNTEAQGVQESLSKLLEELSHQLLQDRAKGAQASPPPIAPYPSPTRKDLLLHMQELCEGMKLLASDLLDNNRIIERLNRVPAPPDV

[2] = target: T2, Serine/threonine-protein kinase Nek1 (Homo sapiens) (UniProt Q96PY6); conditions: at 0.1 µM
T2 sequence (whole entry): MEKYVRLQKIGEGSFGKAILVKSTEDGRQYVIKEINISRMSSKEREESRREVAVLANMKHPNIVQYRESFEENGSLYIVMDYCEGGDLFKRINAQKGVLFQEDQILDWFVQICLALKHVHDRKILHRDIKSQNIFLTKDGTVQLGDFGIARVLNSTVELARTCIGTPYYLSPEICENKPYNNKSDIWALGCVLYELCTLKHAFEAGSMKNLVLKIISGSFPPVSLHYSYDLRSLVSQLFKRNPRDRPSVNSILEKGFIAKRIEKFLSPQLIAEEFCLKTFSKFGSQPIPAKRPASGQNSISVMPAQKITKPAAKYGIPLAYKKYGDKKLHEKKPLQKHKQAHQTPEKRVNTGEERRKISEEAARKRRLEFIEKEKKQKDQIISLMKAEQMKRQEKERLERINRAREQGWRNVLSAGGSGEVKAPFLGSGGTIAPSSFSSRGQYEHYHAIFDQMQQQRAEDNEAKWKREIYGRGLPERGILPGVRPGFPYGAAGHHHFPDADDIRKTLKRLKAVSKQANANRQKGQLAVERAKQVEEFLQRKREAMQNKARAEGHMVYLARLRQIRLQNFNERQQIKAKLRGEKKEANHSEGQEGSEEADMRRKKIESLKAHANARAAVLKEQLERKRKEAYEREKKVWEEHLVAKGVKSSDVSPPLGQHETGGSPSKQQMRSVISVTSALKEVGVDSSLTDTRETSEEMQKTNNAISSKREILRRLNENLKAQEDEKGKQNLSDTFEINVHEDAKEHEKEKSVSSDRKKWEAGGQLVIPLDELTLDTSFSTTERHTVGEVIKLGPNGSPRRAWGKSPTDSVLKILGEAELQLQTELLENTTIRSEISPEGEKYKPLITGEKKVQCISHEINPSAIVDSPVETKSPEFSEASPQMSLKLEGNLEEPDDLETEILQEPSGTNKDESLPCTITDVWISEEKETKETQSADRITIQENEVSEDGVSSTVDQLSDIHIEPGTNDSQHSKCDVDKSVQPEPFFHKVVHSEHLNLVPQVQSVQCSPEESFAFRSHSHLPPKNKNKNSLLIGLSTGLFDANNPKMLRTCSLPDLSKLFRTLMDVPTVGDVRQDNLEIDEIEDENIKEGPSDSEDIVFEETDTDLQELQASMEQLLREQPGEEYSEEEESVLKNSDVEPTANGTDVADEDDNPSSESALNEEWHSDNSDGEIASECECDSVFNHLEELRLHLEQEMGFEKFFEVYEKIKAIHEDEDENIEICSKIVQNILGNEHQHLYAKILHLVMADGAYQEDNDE

[3] = target: T2, Serine/threonine-protein kinase Nek1 (Homo sapiens); conditions: at 1 µM
[4] = target: T3, Serine/threonine-protein kinase Nek2 (Homo sapiens) (UniProt P51955); conditions: at 0.1 µM
T3 sequence (whole entry): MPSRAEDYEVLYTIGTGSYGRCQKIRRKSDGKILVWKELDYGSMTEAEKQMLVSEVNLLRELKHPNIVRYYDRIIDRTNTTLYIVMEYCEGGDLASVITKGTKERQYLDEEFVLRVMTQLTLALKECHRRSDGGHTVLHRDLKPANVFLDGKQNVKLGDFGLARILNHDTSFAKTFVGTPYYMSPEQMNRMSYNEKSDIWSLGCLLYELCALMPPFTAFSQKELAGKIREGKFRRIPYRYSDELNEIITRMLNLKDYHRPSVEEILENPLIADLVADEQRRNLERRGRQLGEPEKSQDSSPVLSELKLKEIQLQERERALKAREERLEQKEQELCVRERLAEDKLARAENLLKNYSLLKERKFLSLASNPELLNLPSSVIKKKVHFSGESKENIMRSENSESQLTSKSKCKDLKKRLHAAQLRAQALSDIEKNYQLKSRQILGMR

[5] = target: T3, Serine/threonine-protein kinase Nek2 (Homo sapiens); conditions: at 1 µM
[6] = target: Serine/threonine-protein kinase Nek6 (Homo sapiens) (UniProt Q9HC98); conditions: at 0.1 µM
[7] = target: Serine/threonine-protein kinase Nek6 (Homo sapiens) (UniProt Q9HC98); conditions: at 1 µM
[8] = target: Serine/threonine-protein kinase Nek7 (Homo sapiens) (UniProt Q8TDX7); conditions: at 0.1 µM
[9] = target: Serine/threonine-protein kinase Nek7 (Homo sapiens) (UniProt Q8TDX7); conditions: at 1 µM
[10] = target: T4, Serine/threonine-protein kinase Nek9 (Homo sapiens) (UniProt Q8TD19); conditions: at 0.1 µM
T4 sequence (whole entry): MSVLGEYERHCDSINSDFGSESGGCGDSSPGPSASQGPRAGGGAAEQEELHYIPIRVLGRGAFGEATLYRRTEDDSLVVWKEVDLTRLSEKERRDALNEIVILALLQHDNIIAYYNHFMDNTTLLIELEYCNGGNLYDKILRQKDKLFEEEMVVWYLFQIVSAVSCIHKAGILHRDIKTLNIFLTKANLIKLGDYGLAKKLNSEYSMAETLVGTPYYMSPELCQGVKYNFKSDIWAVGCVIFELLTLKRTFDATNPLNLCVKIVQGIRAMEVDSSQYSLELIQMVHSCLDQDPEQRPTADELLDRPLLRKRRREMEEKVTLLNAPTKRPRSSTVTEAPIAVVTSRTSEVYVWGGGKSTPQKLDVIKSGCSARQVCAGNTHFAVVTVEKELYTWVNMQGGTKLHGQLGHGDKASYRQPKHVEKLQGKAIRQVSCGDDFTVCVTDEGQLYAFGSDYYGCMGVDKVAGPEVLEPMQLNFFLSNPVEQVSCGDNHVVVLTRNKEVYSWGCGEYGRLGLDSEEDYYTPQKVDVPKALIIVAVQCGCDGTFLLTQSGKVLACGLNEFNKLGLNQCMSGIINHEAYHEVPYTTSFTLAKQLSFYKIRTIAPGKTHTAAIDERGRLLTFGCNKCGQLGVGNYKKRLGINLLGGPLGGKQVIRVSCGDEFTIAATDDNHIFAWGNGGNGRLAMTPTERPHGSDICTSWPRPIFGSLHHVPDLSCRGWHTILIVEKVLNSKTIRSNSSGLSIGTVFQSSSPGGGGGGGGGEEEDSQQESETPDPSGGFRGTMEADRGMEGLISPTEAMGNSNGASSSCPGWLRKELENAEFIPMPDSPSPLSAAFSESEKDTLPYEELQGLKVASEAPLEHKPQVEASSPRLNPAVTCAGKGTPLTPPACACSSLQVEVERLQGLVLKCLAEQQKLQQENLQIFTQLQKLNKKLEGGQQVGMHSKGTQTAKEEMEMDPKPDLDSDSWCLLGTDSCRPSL

[11] = target: T4, Serine/threonine-protein kinase Nek9 (Homo sapiens); conditions: at 1 µM
[12] = target: Serine/threonine-protein kinase PLK1 (Homo sapiens) (UniProt P53350); conditions: at 0.1 µM
[13] = target: Serine/threonine-protein kinase PLK1 (Homo sapiens) (UniProt P53350); conditions: at 1 µM
[14] = target: T5, Dual specificity protein kinase TTK (Homo sapiens) (UniProt P33981); conditions: at 0.1 µM
T5 sequence (whole entry): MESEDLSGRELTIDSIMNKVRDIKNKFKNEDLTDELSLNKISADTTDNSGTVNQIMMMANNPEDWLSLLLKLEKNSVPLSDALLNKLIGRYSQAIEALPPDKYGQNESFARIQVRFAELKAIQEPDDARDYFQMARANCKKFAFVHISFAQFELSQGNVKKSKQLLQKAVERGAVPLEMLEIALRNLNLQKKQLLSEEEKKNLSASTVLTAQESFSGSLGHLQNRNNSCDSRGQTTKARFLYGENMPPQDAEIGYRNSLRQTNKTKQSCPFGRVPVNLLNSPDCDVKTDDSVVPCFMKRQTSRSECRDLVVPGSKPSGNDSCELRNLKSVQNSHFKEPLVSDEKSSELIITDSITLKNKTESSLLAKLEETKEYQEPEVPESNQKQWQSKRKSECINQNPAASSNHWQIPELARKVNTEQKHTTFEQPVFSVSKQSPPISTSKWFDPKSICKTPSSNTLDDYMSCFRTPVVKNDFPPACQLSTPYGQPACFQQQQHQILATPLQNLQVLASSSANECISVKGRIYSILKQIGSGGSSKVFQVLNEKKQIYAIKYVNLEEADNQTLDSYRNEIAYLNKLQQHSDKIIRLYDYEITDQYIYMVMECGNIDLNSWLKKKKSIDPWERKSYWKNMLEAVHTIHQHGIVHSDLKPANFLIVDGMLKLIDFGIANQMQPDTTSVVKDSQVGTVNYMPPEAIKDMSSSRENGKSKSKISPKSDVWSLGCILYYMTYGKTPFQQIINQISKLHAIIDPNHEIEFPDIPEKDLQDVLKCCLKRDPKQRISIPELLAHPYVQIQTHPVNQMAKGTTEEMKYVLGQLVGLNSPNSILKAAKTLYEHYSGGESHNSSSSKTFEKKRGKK

[15] = test system: T6, Receptor-type tyrosine-protein kinase FLT3 (Homo sapiens), P36888 [D835Y]; conditions: at 1 µM
T6 sequence (whole entry): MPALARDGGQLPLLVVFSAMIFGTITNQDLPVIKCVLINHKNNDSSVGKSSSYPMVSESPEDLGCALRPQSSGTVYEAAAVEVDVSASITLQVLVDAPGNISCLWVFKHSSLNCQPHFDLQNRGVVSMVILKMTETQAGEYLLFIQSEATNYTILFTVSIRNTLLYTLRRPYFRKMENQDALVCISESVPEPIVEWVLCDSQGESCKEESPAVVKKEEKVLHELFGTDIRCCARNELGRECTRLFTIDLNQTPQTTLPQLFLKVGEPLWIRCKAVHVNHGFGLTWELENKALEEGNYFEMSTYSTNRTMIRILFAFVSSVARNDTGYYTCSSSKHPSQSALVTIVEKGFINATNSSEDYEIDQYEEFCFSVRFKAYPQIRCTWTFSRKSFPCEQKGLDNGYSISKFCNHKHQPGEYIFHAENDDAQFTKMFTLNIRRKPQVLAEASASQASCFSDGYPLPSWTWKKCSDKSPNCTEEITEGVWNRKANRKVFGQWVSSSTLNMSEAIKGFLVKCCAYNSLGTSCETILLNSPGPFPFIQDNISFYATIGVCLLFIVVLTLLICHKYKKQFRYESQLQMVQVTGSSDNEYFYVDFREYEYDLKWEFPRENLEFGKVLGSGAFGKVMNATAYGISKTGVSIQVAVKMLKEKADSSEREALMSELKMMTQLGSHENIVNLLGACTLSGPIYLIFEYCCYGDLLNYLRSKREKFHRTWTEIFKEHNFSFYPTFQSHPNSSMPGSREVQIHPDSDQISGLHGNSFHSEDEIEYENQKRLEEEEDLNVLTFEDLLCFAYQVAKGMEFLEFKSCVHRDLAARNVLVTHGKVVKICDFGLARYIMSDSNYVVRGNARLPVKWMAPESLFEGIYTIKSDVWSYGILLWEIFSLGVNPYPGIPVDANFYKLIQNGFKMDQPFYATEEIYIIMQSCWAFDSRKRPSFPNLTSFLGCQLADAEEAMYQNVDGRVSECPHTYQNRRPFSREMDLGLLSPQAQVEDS

[16] = target: Vascular endothelial growth factor receptor 3 (Homo sapiens) (UniProt P35916); conditions: at 0.1 µM
[17] = target: Vascular endothelial growth factor receptor 3 (Homo sapiens) (UniProt P35916); conditions: at 1 µM
[18] = target: Macrophage colony-stimulating factor 1 receptor (Homo sapiens) (UniProt P07333); conditions: at 0.1 µM
[19] = target: Macrophage colony-stimulating factor 1 receptor (Homo sapiens) (UniProt P07333); conditions: at 1 µM
[20] = target: Tyrosine-protein kinase Fyn (Homo sapiens) (UniProt P06241); conditions: at 0.1 µM
Tyrosine-protein kinase Fyn (Homo sapiens), sequence (P06241 2-537 limits assumed): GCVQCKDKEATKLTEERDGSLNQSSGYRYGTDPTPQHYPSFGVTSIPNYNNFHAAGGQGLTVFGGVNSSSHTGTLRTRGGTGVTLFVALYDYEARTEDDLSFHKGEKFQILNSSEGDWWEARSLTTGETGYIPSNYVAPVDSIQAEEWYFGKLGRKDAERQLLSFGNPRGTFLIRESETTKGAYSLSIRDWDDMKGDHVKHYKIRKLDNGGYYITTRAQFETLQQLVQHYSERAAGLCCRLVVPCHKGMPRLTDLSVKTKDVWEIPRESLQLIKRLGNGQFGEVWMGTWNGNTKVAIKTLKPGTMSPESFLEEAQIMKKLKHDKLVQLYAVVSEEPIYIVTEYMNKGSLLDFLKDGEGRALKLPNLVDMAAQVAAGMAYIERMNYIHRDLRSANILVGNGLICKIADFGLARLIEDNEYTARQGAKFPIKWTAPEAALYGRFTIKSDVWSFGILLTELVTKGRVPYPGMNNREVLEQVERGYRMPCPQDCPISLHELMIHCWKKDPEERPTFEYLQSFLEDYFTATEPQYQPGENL

Serine/threonine-protein kinase Nek6 (Homo sapiens), sequence (Q9HC98 whole entry): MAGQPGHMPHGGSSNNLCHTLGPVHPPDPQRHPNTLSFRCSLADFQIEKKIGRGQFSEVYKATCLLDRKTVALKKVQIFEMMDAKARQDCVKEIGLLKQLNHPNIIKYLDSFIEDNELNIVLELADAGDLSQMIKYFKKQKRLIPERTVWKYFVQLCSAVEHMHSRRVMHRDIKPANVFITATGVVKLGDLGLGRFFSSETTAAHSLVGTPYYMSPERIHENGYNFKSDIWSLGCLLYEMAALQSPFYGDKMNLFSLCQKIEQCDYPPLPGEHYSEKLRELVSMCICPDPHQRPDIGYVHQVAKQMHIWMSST
Macrophage colony-stimulating factor 1 receptor (Homo sapiens), sequence (P07333 whole entry): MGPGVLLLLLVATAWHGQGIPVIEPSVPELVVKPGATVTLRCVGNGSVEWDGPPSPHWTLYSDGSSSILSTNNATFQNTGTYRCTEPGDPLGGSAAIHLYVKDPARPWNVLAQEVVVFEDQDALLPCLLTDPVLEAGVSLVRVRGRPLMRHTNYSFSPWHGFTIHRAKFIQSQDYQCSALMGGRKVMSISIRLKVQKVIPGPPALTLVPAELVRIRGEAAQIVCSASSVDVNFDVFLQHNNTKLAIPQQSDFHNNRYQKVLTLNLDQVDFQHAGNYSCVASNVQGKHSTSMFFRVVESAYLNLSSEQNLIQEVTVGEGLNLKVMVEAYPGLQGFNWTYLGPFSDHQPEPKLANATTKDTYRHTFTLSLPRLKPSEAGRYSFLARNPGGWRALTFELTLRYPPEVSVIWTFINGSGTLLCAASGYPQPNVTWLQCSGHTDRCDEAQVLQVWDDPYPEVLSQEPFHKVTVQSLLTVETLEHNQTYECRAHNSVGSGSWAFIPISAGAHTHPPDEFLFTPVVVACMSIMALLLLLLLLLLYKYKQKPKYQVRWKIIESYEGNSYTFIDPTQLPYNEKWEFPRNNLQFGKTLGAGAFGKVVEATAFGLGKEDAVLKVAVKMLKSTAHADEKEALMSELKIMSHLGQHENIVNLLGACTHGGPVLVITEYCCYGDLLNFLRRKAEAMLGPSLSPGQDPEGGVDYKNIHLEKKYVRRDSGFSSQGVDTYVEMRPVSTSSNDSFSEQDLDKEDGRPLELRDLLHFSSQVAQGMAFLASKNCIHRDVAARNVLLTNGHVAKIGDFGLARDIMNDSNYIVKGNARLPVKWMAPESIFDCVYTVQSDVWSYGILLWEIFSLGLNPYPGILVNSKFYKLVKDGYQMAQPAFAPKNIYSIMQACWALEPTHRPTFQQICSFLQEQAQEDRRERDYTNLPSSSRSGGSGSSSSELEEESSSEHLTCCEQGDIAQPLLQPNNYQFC
Serine/threonine-protein kinase PLK1 (Homo sapiens), sequence (P53350 whole entry): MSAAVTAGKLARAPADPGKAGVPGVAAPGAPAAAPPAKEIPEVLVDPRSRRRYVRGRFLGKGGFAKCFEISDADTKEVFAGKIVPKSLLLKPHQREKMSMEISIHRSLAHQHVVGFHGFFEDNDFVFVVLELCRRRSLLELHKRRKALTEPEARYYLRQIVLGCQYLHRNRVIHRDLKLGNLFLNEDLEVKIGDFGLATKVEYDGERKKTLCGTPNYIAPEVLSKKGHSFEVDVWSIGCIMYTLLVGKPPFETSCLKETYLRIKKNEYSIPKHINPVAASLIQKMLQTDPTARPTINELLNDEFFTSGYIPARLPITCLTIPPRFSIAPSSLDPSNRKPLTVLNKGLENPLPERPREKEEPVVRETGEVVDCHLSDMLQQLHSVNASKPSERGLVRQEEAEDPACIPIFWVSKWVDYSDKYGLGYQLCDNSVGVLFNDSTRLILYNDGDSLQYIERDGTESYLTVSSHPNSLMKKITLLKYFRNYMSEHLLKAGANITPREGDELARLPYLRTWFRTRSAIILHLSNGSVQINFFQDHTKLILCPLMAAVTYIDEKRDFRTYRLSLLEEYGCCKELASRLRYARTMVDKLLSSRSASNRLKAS
Serine/threonine-protein kinase Nek7 (Homo sapiens), sequence (Q8TDX7 whole entry, looked up): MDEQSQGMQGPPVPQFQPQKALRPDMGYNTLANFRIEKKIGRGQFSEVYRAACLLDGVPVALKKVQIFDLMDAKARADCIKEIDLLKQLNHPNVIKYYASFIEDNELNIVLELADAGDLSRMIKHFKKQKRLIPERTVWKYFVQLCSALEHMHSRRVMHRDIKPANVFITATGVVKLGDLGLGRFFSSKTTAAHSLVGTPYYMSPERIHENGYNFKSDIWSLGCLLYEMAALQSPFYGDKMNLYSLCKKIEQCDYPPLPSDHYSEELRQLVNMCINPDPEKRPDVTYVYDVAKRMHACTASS
Vascular endothelial growth factor receptor 3 (Homo sapiens), sequence (P35916 whole entry): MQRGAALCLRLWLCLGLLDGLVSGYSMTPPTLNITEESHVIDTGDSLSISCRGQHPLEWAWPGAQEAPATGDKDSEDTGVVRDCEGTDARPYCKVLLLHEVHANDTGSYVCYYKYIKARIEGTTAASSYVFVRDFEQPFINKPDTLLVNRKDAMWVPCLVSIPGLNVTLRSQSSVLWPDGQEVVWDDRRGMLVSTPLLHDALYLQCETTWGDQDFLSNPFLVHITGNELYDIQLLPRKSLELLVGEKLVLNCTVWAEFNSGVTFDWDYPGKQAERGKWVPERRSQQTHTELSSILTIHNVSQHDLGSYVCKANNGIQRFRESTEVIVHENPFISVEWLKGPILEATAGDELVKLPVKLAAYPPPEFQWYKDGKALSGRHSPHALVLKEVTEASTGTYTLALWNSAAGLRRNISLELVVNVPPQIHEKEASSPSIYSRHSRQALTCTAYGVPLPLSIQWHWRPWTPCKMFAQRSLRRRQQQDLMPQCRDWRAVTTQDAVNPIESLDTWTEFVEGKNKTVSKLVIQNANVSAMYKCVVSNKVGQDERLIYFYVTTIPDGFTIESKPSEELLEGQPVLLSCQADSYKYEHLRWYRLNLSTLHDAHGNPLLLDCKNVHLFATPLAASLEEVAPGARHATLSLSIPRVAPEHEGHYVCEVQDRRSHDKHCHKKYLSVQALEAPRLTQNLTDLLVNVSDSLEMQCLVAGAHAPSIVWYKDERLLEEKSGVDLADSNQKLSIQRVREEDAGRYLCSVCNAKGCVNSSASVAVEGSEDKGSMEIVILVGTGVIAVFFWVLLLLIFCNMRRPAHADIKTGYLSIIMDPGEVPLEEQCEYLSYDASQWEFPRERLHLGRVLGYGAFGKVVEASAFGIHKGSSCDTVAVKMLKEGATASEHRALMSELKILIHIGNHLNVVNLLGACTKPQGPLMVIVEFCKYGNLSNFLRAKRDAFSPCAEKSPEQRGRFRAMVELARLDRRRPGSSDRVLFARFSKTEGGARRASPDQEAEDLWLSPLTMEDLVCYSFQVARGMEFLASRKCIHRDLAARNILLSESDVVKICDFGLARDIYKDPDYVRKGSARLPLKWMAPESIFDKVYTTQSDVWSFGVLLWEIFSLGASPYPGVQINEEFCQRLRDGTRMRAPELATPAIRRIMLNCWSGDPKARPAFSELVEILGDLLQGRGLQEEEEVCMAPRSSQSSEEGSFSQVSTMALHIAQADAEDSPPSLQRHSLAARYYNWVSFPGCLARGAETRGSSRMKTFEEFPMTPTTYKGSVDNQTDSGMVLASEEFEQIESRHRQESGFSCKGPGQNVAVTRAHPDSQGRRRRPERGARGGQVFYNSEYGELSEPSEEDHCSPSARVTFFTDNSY

SMILES	inhibition [1] [%]	inhibition [2] [%]	inhibition [3] [%]	inhibition [4] [%]	inhibition [5] [%]	inhibition [6] [%]	inhibition [7] [%]	inhibition [8] [%]	inhibition [9] [%]	inhibition [10] [%]	inhibition [11] [%]	inhibition [12] [%]	inhibition [13] [%]	inhibition [14] [%]	inhibition [15] [%]	inhibition [16] [%]	inhibition [17] [%]	inhibition [18] [%]	inhibition [19] [%]	inhibition [20] [%]
CCn1c(-c2nonc2N)nc2c(C#CC(C)(C)O)nc(O[C@@H](CN)c3ccccc3)cc21	98.9	1.61	17.2	5.29	33.5	0.93	-0.92	1.12	0.58	3.66	-1.03	0.95	0.24	3.8	2.22	58.4	93.8	0.67	1.9	3.24
COc1cc2c(cc1Nc1nc(Nc3ccsc3C(N)=O)c3cc[nH]c3n1)N(C(=O)CN(C)C)CCC2	9.27	0.09	0.97		6.67	1.52	-0.11	1.7	9.62	1.89	-3.87	86.3	97.1	9.22	5.44			55	82.8	2.02
